PubChem BioAssay (Tox21)
Results filed as inconclusive are left out. The source made the active and inactive calls. Unless noted, calls come from the whole dose curve; as a rule, active = well fitted curve in the direction sought with a large enough effect in the repeat runs; inconclusive = weak or mixed curves; inactive = no such curve, though single readings can be large; an effect the other way counts as inactive or inconclusive.

What was measured:
[1] = qHTS assay to identify small molecule antagonists of the estrogen related receptor (ERR) signaling pathway from Tox21 library - cell viability counter screen (AID 1224834); note: nearly all actives have a fitted effect of over 30% in size; note: potency is the fitted concentration of half-maximal effect
Summary of the method: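 After 17.5 h of compound exposure at 37 C, ERR cells are incubated with CellTiter-Fluor for 30 min and fluorescence intensity serves as the viability measure.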

[2] = molecular target: Luciferin 4-monooxygenase (Photinus pyralis) (UniProt P08659); test: qHTS assay to identify small molecule inhibitors of firefly luciferase (AID 1224835); note: nearly all actives have a fitted effect of over 25% in size; note: potency is the fitted concentration of half-maximal effect; for activity change, negative = inhibition: series mostly up to about 120 µM
Summary of the method: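 Biochemical qHTS: compounds run as interplate titrations against purified firefly enzyme, with D-luciferin and ATP each at its KM concentration. Light output recorded by CCD imaging.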

[3] = qHTS assay to identify small molecule agonists of the constitutive androstane receptor (CAR) signaling pathway - cell viability counter screen (AID 1224836); note: nearly all actives have a fitted effect of over 45% in size; note: potency is the fitted concentration of half-maximal effect; for viability change, negative = cytotoxic: series mostly up to about 92 µM
Summary of the method: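 HepG2-CYP2B6-hCAR, 2500 cells/well, 4 h pre-incubation; cpd 15 conc + PK11195 0.75 uM final; 23 h, 37 C/5% CO2; CellTiter-Fluor, fluorescence.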

[4] = qHTS assay to identify small molecule antagonists of the constitutive androstane receptor (CAR) signaling pathway - cell viability counter screen (AID 1224837); note: nearly all actives have a fitted effect of over 45% in size; note: potency is the fitted concentration of half-maximal effect; for activity change, negative = cytotoxicity: series mostly up to about 92 µM
Summary of the method: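 Counter screen run in HepG2-CYP2B6-hCAR cells: 4 hr settle, compound titration (15 concentrations) with 50 nM CITCO, 23 hr at 37 C/5% CO2, CellTiter-Fluor fluorescence.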

[5] = qHTS assay to identify small molecule antagonists of the estrogen related receptor signaling pathway with the pleiotropic PPARgamma coactivator (PGC) from Tox21 10K library - cell viability counter screen (AID 1224840; active = well fitted cell-killing curve with a large enough effect in the repeat runs, not every such curve was filed as active; note: nearly all actives have a fitted effect of over 40% in size; note: potency is the fitted concentration of half-maximal effect)
Summary of the method: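 Following seeding of 2,000 PGC/ERR cells/well and 6 hours' incubation, test compounds were delivered in DMSO. The plates then sat 17.5 hours at 37 C before a fluorogenic live-cell protease reagent (CellTiter-Fluor) was read after 30 min.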

[6] = molecular target: Thyrotropin receptor (Homo sapiens) (UniProt P16473); test: qHTS assay to identify small molecule agonists of the thyroid stimulating hormone receptor (TSHR) signaling pathway (AID 1224843; calls by dose curve; note: nearly all actives have a fitted effect of over 45% in size)
Summary of the method: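 Steps: seed 800 TSHR-HEK293 cells per well; add test compound and hold 30 min at ambient temperature; dispense cAMP-d2 then anti-cAMP cryptate; incubate 1 h at ambient; measure fluorescence intensity.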

[7] = qHTS assay to identify small molecule agonists of the hypoxia (HIF-1) signaling pathway - cell viability counter screen (AID 1224844; calls by dose curve; note: nearly all actives have a fitted effect of over 50% in size)
Summary of the method: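 Cells (HRE-bla ME-180, 2,000 per well) sat 5 hrs at 37C, got compound for 17 hrs, were read for CCF4-AM FRET, and were finally lysed with CellTiter-Glo for a 30 min room-temperature luminescence read.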

[8] = qHTS assay to identify small molecule agonists of H2AX (AID 1224845; active = well fitted activation curve with a large enough effect in the signal ratio in the repeat runs, not every such curve was filed as active; the % refers to the signal ratio)
Summary of the method: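 Wild-type CHO-K1 cells, plated overnight, exposed 3hr at 37C to 15 concentrations (0.76% DMSO final). Lysed, then HTRF anti-pH2AX (S139) cryptate and anti-H2AX-d2 antibodies, 24 hr room temperature; 665/620 nm emission read.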

[9] = qHTS assay to identify small molecule agonists of the hypoxia (HIF-1) signaling pathway (AID 1224846; active = well fitted activation curve with a large enough effect in the signal ratio in the repeat runs, not every such curve was filed as active; the % refers to the signal ratio)
Summary of the method: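 A low-serum medium (0.5% dialyzed FBS) holding 2,000 HRE-bla ME-180 cells per well is preincubated for 5 hrs, dosed with compounds by pintool, and kept a further 17 hrs at 37C, 5% CO2 before CCF4-AM FRET detection of beta-lactamase.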

[10] = molecular target: Nuclear receptor subfamily 1 group I member 3 (Homo sapiens) (UniProt Q14994); test: qHTS assay to identify small molecule antagonists of the constitutive androstane receptor (CAR) signaling pathway (AID 1224838);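 note: HepG2 cells stably expressing hCAR with CYP2B6 luciferase reporter stimulated by CITCO; nearly all actives have a fitted effect of over 40% in size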
Summary of the method: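 Cell line: HepG2 double-stable for hCAR and CYP2B6-2.2kb reporter. Agonist: CITCO, 50 nM final. Compounds: 15 concentrations, 24 h, 37 C. Detection: ONE-Glo luminescence.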

[11] = molecular target: Nuclear receptor subfamily 1 group I member 3 (Homo sapiens) (UniProt Q14994); test: qHTS assay to identify small molecule agonists of the constitutive androstane receptor (CAR) signaling pathway (AID 1224839); note: nearly all actives have a fitted effect of over 15% in size; note: potency is the fitted concentration of half-maximal effect;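 for activation: HepG2 cells stably carrying human CAR and a CYP2B6 luciferase reporter; series mostly up to about 92 µM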
Summary of the method: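 HepG2-CYP2B6-hCAR cells, 2500/well, 4 h pre-incubation; compounds 15 conc.; PK11195 0.75 uM final; 24 h, 37 C/5% CO2; ONE-Glo luciferase read.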

[12] = qHTS assay to identify small molecule antagonists of the estrogen related receptor signaling pathway with the pleiotropic PPARgamma coactivator (PGC) from Tox21 10K library (AID 1224841; call rule not given here; note: series mostly up to about 92 µM; actives are mostly falling curves and most rising ones were filed inactive; nearly all actives have a fitted effect of over 50% in size)
Summary of the method: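 qHTS antagonist format: PGC/ERR cells, 2k/well, compound in DMSO by pin transfer after 6 h attachment, 18 h treatment at 37 C, One-Glo luminescence read at 30 min.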

[13] = qHTS assay to identify small molecule agonists of the estrogen related receptor signaling pathway with the pleiotropic PPARgamma coactivator (PGC) from Tox21 10K library (AID 1224842); note: nearly all actives have a fitted effect of over 15% in size
Summary of the method: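 PGC/ERR reporter cell line, 2,000 cells per well, incubated 6 h at 37 C before 23 nL compound in DMSO was added. After 18 h at 37 C, One-Glo luminescence read following 30 min at room temperature.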

[14] = qHTS assay to identify small molecule agonists of H2AX - cell viability counter screen (AID 1224847; calls by dose curve; note: nearly all actives have a fitted effect of over 30% in size; note: potency is the fitted concentration of half-maximal effect; for activity change, negative = cytotoxicity: top concentration of the series differs between compounds)
Summary of the method: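 Cells plated first: CHO-K1, 1000 per well in 10% FBS medium, incubated overnight at 37C. Then 15-point compound titration added (final DMSO 0.76%) for 3 hr. Finally CellTiter-Glo added and luminescence read.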
% is set by controls: 0 for no effect and ±100 for the full control effect.

Chain of Nuclear receptor subfamily 1 group I member 3 (Homo sapiens) (Q14994 whole entry, looked up): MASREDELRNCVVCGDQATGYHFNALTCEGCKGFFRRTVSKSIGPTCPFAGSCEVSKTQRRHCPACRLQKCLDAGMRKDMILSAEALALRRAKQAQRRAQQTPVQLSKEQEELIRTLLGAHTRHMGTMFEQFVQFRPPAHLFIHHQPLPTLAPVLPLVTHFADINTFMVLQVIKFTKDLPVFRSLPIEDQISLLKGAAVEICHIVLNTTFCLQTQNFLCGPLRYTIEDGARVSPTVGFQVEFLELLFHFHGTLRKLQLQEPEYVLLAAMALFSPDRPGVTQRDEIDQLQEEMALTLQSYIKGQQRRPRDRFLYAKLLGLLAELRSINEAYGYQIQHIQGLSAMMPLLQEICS
Chain of Thyrotropin receptor (Homo sapiens) (P16473 whole entry, looked up): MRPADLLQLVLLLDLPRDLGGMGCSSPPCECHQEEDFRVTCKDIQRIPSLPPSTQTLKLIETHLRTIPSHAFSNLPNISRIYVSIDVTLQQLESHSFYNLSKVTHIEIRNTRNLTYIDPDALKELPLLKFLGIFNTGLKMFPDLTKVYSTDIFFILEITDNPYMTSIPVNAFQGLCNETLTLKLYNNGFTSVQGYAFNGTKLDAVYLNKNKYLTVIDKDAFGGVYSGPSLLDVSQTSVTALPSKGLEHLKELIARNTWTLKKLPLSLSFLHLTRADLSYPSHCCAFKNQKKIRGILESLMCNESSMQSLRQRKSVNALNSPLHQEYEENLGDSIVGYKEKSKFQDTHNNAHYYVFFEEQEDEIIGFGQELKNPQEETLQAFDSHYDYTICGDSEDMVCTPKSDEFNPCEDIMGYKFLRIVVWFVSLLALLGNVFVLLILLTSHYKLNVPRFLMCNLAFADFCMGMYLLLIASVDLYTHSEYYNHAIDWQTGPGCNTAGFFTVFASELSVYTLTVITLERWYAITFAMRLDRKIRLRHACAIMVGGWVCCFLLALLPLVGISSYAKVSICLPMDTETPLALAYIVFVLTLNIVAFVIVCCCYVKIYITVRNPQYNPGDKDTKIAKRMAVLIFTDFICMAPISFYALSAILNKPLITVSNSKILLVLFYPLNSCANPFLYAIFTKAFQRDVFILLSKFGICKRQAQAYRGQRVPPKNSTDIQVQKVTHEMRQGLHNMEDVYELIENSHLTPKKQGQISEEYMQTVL
Chain of Luciferin 4-monooxygenase (Photinus pyralis) (P08659 whole entry, looked up): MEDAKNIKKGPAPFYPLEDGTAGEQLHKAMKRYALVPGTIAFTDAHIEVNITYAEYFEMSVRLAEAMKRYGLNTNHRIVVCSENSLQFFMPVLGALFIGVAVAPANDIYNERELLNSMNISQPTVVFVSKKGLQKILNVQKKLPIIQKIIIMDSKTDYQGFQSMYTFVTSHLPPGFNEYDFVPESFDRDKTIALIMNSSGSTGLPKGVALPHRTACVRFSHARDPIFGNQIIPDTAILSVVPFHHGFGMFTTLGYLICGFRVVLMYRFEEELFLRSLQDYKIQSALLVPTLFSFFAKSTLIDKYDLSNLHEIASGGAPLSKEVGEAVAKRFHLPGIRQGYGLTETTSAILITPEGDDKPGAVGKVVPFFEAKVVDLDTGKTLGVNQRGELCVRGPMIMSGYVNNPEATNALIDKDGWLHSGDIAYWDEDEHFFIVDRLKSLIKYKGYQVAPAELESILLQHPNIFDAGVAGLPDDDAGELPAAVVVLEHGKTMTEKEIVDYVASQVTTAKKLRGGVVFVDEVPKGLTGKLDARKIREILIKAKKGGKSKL

CN1CCN(C)CC1
inactive: Potency [1] | Potency [2] | Potency [3] | Potency [4] | Potency [5] | Potency [6] | Potency [7] | Potency [8] | Potency [9]

CCN(CC)c1ccc2c(c1)Oc1cc(N(CC)CC)ccc1C21OC(=O)c2ccccc21
active: Potency [1] 6.68 µM | Potency [2] 13.8 µM | Potency [3] 8.41 µM | Potency [4] 4.73 µM | Potency [5] 8.41 µM
inactive: Potency [10] | Potency [11] | Potency [9]

CC(c1cc(C(C)(C)C)cc(C(C)(C)C)c1O)c1cc(C(C)(C)C)cc(C(C)(C)C)c1O
inactive: Potency [1] | Potency [2] | Potency [3] | Potency [4] | Potency [5] | Potency [12] | Potency [13] | Potency [6] | Potency [7] | Potency [9] | Potency [14]

CCCCCCCCCCCC(=O)Cl
active: Potency [2] 39.9 µM
inactive: Potency [1] | Potency [3] | Potency [4] | Potency [10] | Potency [11] | Potency [5] | Potency [6] | Potency [8] | Potency [14]

Cc1cc(C)c(O)c(C(C)(C)C)c1
active: Potency [14] 113 µM
inactive: Potency [1] | Potency [2] | Potency [3] | Potency [4] | Potency [11] | Potency [13] | Potency [7] | Potency [9]

O=C1CCC/C=C\CCCCCCCCCC1
active: Potency [11] 27.3 µM
inactive: Potency [1] | Potency [2] | Potency [3] | Potency [4] | Potency [10] | Potency [5] | Potency [14]

O=C(O)C[C@H](O)C[C@H](O)/C=C/c1c(C2CC2)nc2ccccc2c1-c1ccc(F)cc1
inactive: viability change, negative = cytotoxic [1] 0.576% [at 19 µM] | activity change, negative = inhibition [2] 5.31% [at 23.6 µM] | viability change, negative = cytotoxic [3] -13.2% [at 19 µM] | activity change, negative = cytotoxicity [4] -0.918% [at 19 µM] | activation [11] -6.78% [at 19 µM] | viability change, negative = cytotoxic [5] -0.117% [at 19 µM] | activity, negative = inhibition [12] 10.6% [at 19 µM] | activation [13] -0.0293% [at 19 µM] | activation [6] -24.9% [at 19 µM] | activity change, negative = cytotoxicity [7] -17.5% [at 15.8 µM] | activation (H2AX phosphorylation) [8] -2.12% [at 31.6 µM] | activity change, negative = cytotoxicity [14] -0.332% [at 31.6 µM]

CC(O)(c1ccc(Cl)cc1)c1ccc(Cl)cc1
active: Potency [1] 61.1 µM | Potency [11] 15.4 µM | Potency [14] 56.6 µM
inactive: Potency [2] | Potency [3] | Potency [4] | Potency [10] | Potency [13]

CC1CCC(C(C)(C)O)CC1 (stereo not drawn)
inactive: Potency [1] | Potency [2] | Potency [3] | Potency [4] | Potency [11] | Potency [5] | Potency [7] | Potency [14]

C=C[Si](C)(C)Cl
inactive: viability change, negative = cytotoxic [1] 5.38% [at 8.39 µM] | activity change, negative = inhibition [2] 5.1% [at 10.5 µM] | viability change, negative = cytotoxic [3] -0.0044% [at 8.39 µM] | activity change, negative = cytotoxicity [4] -8.76% [at 8.39 µM] | viability change, negative = cytotoxic [5] 3.07% [at 8.39 µM] | activation [6] -10.3% [at 8.39 µM] | activity change, negative = cytotoxicity [7] -0.253% [at 6.97 µM] | activation (H2AX phosphorylation) [8] 0.0782% [at 14 µM] | activation [9] 0.268% [at 7.01 µM]

[Cl][Dy]([Cl])[Cl]
active: Potency [2] 28.3 µM
inactive: Potency [1] | Potency [3] | Potency [4] | Potency [11] | Potency [5] | Potency [6] | Potency [7] | Potency [8] | Potency [14]

O=C(Cl)c1ccc(Cl)cc1Cl
inactive: Potency [1] | Potency [3] | Potency [4] | Potency [10] | Potency [11] | Potency [5] | Potency [7] | Potency [9] | Potency [14]
active: Potency [2] 25.2 µM

CCNc1nc(NC(C)(C)C)nc(OC)n1
active: Potency [11] 30.6 µM
inactive: Potency [1] | Potency [2] | Potency [3] | Potency [4] | Potency [5] | Potency [6] | Potency [7] | Potency [8] | Potency [9] | Potency [14]

CC1(C)[C@H](C(=O)OCc2cccc(Oc3ccccc3)c2)[C@@H]1C=C(Cl)Cl
inactive: Potency [1] | Potency [2] | Potency [3] | Potency [4] | Potency [11] | Potency [5] | Potency [6] | Potency [7] | Potency [9] | Potency [14]
